Compound activity as filed in PubChem BioAssay.
SENP8 block-1: inhibitors of human SENP8 protease. Q96LD8. recombinant SENP8, Nedd8 substrate fluorescence. inhibition, % at 20 µM. 0.64% of 360,000 active; in the data active = inhibition mostly above about 40%, no sharp cut-off; inactive = mostly below about 27%
SENP7 inh: SENP7 protease inhibition; recombinant SENP7, Z-RLRGG-aminoluciferin luminescence, 40 min; 1.5% of 330,000 active; inhibition, % at 5 µM; Q9BQF6; AID 434973;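 active = inhibition above about 50% at the single test dose, limit read from the data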;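 note: plate controls were DMSO with enzyme for no effect and no enzyme buffer wells for full effect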
Target sequence (Q9BQF6 706-1050 limits assumed): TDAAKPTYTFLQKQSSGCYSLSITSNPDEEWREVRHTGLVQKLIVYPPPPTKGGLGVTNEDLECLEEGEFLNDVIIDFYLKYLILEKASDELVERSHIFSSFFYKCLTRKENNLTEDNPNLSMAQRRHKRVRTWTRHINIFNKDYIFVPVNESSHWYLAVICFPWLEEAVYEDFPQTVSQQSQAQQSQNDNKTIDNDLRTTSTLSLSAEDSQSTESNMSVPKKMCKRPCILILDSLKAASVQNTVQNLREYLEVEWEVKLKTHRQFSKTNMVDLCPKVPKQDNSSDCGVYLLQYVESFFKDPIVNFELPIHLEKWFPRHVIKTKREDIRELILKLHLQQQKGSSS
SENP6 inh: inhibitors of human SENP6 protease. Recombinant SENP6 catalytic domain, aminoluciferin luminescence. inhibition, % at 10 µM. 1.8% of 330,000 active;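 active = inhibition above about 50% at the single tested dose, limit read from the data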;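 note: plate controls were DMSO wells with enzyme for no effect and DMSO wells lacking enzyme for full effect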
C8 TRAIL sens: caspase-8 TRAIL sensitization | inhibition (viability loss, TRAIL sensitization), % at 10 µM | 1% of 360,000 active | NB7+C8 cells + TRAIL, ATPlite viability luminescence;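 active = compounds causing at least 50% loss of cell viability in the single-dose screen, relative to plate controls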
SENP8 block-2: SENP8 protease inhibition; AID 2540; purified SENP8, Z-RLRGG-aminoluciferin cleavage, luminescence; inhibition, % at 10 µM; 1.2% of 330,000 active; Q96LD8; in the data active = inhibition above about 50%
PPC-1+TRAIL kill: kills PPC-1 cancer cells in the presence of TRAIL; PPC-1 cells + TRAIL, ATPLite viability luminescence; cell killing (% activity), % at 4 µM or 5 µM; 0.41% of 220,000 active;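 active = cell killing above 50% in the first pass at 4 µM, then a duplicate retest at 5 µM averaging 50% or more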;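 note: plate controls were cells with TRAIL plus DMSO for no effect and medium-only wells lacking cells for full effect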
SENP8 confirm: human SENP8 inhibition, confirmed; shares compounds with SENP7 inh; Recombinant SENP8, Z-RLRGG-aminoluciferin luminescence, 60 min; inhibition, % at 12.5 µM; 40% of 6,200 active; AID 488912;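 active = mean inhibition across replicates above about 50%, limit read from the data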
SENP6 conf: human SENP6 inhibition, confirmed; shares compounds with SENP7 inh; recombinant SENP6, Z-RLRGG-aminoluciferin luminescence; inhibition, % at 12.5 µM; 58% of 6,200 active
SENP7 conf: confirmation of human SENP7 protease inhibitors; shares compounds with SENP7 inh; recombinant SENP7, Z-RLRGG-aminoluciferin luminescence, 40 min; inhibition, % at 12.5 µM; 69% of 6,200 active
Casp3 select: caspase-3 inhibition (SENP selectivity assay). shares compounds with SENP7 inh. 60% of 6,200 active. inhibition, % at 12.5 µM. purified caspase-3, Z-DEVD-aminoluciferin luminescence, 60 min;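 active = mean inhibition above about 50%, limit read from the data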;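 note: plate controls were enzyme with DMSO for no effect and wells without caspase-3 for full effect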
SENP luc ctr: luminescence interference (SENP counter-screen); Pre-incubated SENP8/Z-RLRGG-aminoluciferin, luciferase luminescence interference; 39% of 6,200 active; shares compounds with SENP7 inh; AID 488919; inhibition, % at 12.5 µM;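 active = mean inhibition above about 50% when retested at one dose, limit read from the data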;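 note: plate controls were DMSO wells with completed reaction for no effect and substrate without enzyme for full effect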
* marks the source's active call; other numbers are inactive results; x = not tested or not shown. Only some compounds are listed: those with a hit (about 3% of all), similar ones and a draw of the others.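 Rule for the calls, unless noted: active = mean inhibition above about 50% in the one-dose retest (limit read from the data); inactive = the rest.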

SMILES | SENP8 block-1 | SENP7 inh | SENP6 inh | C8 TRAIL sens | SENP8 block-2 | PPC-1+TRAIL kill | SENP8 confirm | SENP6 conf | SENP7 conf | Casp3 select | SENP luc ctr
COc1ccc(C(=O)[C@@H]2CC[C@](C)(C(=O)O)C2(C)C)cc1 | 11 | -10 | -12 | -8 | 2 | x | x | x | x | x | x
COc1ccc(C(=O)/C=C/c2cccs2)c(OC(=O)c2cccc([N+](=O)[O-])c2)c1 | 29 | 39 | 79* | 10 | 67* | 8 | 31 | 39 | 19 | 44 | 2
CCOc1ccc(NS(=O)(=O)c2ccc(C(=O)N(C)Cc3cccc(OC)c3OC)cc2)cc1 | 8 | 0 | -18 | 7 | -4 | x | x | x | x | x | x
O=C(O)c1ccc(N/N=C/c2ccnc3ccccc23)cc1 | 11 | 92* | 91* | -8 | 82* | 2 | 77* | 90* | 92* | 69* | 10
CC(NS(=O)(=O)c1ccccc1)C1CC2CCC1C2 (stereo unspecified) | 11 | -10 | -9 | -4 | 1 | x | x | x | x | x | x
Cc1ccccc1NC1=NC(=S)N(CC(N)=O)C12CCOC(C)(C)C2 (stereo unspecified) | 9 | -1 | -4 | -2 | 0 | 19 | x | x | x | x | x
O=C(O)c1cccc(NC(=O)c2ccc3c(c2)C(=O)N(CC2CCCO2)C3=O)c1 (stereo unspecified) | 26 | 71* | 83* | 16 | 50* | 4 | 87* | 85* | 99* | 74* | 78*
Cc1ccc(COc2ccc3c(c2)OCO3)cc1 | 7 | 86* | 91* | 18 | 75* | x | 48 | 85* | 98* | 70* | 31
CC(=O)Nc1nc2ccc(Br)cc2s1 | 13 | 70* | 80* | 16 | 56* | 14 | 72* | 69* | 92* | 74* | 59*
COC(=O)c1sc(NC(=O)c2cc3c(s2)CCCC3)nc1C | -221 | 80* | 23 | 25 | 35 | 4 | 34 | 34 | 90* | 52* | 40
Cn1c(O)c(N=Nc2nc(-c3ccccc3)cs2)c2ccccc21 | 30 | 59* | 16 | 10 | 4 | 16 | 1 | 4 | -6 | 4 | -5
CC1(C(=O)Nc2ccc3c(c2)OCCO3)CCN1C(=O)C1(c2ccc(Cl)cc2)CC1 (stereo unspecified) | 0 | x | x | 2 | x | x | x | x | x | x | x
C[C@H](CO)N1C[C@H](C)[C@H](CN(C)C(=O)Nc2ccc(-c3cccs3)cc2)OCc2cnnn2CCCC1=O | -50 | x | x | -10 | x | x | x | x | x | x | x
Clc1ccccc1-c1nnc(-c2ccccc2Cl)o1 | 21 | -1 | 83* | 8 | 77* | 25 | 79* | 83* | 94* | 69* | 50*
O=C(Nc1ccccc1)Nc1ccc(Cl)nc1Cl | 18 | -13 | -21 | -6 | -23 | x | x | x | x | x | x
CC(=O)Nc1ccc2nc(NC(=O)c3cccs3)sc2c1 | -409 | 92* | 93* | 31 | 83* | 26 | 56* | 87* | 93* | 90* | 48
COc1ccccc1N1C(=O)N(C(C)=O)C2C1Nc1ccccc1N2C (stereo unspecified) | -23 | -5 | 70* | 7 | 46 | -6 | 1 | 2 | 1 | 3 | -4
Cc1csc(NC(=O)c2cccs2)n1 | 3 | 31 | 17 | 14 | 3 | -2 | x | x | x | x | x
CC(=O)Nc1ccc(-c2nc3ccc(NC(C)=O)cc3o2)cc1 | -303 | -5 | 13 | 2 | 1 | x | x | x | x | x | x
CCc1c(-c2cccc(Br)c2)ncn1Cc1cccc(-c2ccccc2)c1 | 10 | x | x | -3 | x | x | x | x | x | x | x
CCOC(=O)c1cc2ccc(OC(=O)c3ccco3)cc2oc1=O | -308 | 63* | 56* | 1 | 36 | 24 | 55* | 61* | 87* | 89* | 56*
